From PubChem
This is a sample that favours compounds with a hit; in the whole collection about 2.9% have one here.
D3 antag: blocks the human D3 dopamine receptor; D3R cells, DiscoveRx beta-arrestin luminescence, antagonist mode; stronger effect = lower value; max response, negative = inhibition, %; actives 2.5% (n = 360,000); in the data active = max response below about -50%
Target sequence (P35462 whole entry, looked up): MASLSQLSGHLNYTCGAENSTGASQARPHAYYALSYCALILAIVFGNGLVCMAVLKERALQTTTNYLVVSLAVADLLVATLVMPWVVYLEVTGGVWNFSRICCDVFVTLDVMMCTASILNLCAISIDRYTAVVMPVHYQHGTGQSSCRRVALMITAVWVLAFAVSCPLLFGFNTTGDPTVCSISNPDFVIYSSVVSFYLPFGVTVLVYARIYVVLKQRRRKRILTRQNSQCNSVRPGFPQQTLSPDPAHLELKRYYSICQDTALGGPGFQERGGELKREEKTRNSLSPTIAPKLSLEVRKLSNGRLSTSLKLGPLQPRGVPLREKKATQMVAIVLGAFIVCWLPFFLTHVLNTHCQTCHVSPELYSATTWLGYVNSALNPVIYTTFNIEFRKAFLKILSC
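Cells expressing the human receptor were seeded at 1500 cells/well, incubated overnight at 37 degrees C in 5% CO2, then exposed to library compounds with dopamine controls for 90 minutes at 37 degrees C before luminescent detection.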
Integrin act MD: activates integrin-mediated alleviation for muscular dystrophy | actives 0.064% (n = 350,000) | alpha7betagal myoblasts, beta-gal FDG fluorescence, 48 h | Potency, µM (titrated, usually from 38.3 µM), most hits filed as activators; active = well fitted activation curve with a large enough effect; note: nearly all actives have a fitted effect of over 60% in size
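Alpha7betagal+/- myoblasts (passage 13) were plated 16-24 hr, then exposed to compounds (1:260 dilution of DMSO stock) for 48 hours at 37C. After MPER lysis, β-galactosidase reporter activity was read as FDG fluorescence (ex 480/em 540) after 30 minutes.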
DRD3 agonist: agonists of human D3 dopamine receptor. P35462. D3R DiscoveRx beta-arrestin cells, luminescence, 90 min. max activation, %. actives 0.58% (n = 410,000); in the data active = max activation above about 30%
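Cells at 1500/well, incubated overnight, then treated with pinned compounds (dopamine as control) for 90 min at 37 degrees C. DiscoveRx reagent added for 30 - 60 minutes at room temperature; luminescence read.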
Large screens that a line does not name were inactive; ! = not confirmed by another sample.

Oc1c(Br)cc(Br)cc1C=NCc1ccccc1	D3 antag -57.4
COc1cccc(OCCCCN2CCCCC2)c1	D3 antag -83
COc1cc(S(=O)(=O)N2CCOCC2)ccc1NC(=O)COC(=O)CC12CC3CC(CC(C3)C1)C2	D3 antag -52.7
NC(=O)NCc1ccccc1Cl	none
CCCCn1nnc(N(C(=O)c2cccs2)C(=O)c2cccs2)n1	none
CC(=O)c1c(C)[nH]c(C)c1C(C)=O	none
Cc1ccc2nc(N3CCN(C)CC3)c(C#N)cc2c1	D3 antag inconclusive
Cc1ccc(CNC(=O)C(Cc2ccccc2)n2cccc2)cc1 (stereo not given)	none
CC1CC(O)(Cc2ccccc2)C(C)CN1C (stereo not given)	none
CCOc1ccc(CCN2C(=S)N([C@@H](Cc3ccc(O)cc3)CN3CCC[C@@H]3CN3C(=S)NC[C@@H]3CC(C)C)C[C@@H]2Cc2ccc(O)cc2)cc1	D3 antag -80 (no result: Integrin act MD)
COc1ccc(OC2(C)CCN(Cc3ccc(-c4ccccc4)o3)C2)cc1 (stereo not given)	D3 antag -127.9 (no result: Integrin act MD)
O=C(NCc1cccnc1)/C(=C/c1ccc(Cl)cc1)NC(=O)c1ccccc1	none
CCOC(=O)Cn1nc2oc(=O)c(CCN3CCN(c4ccccc4OC)CC3)c(C)c2c1C	D3 antag -107.5
O=C(Nc1ccccc1C(=O)NCc1ccccc1)c1ccccc1Br	none
CN1C(=O)C2(SCC(=O)N2c2cccc(C(F)(F)F)c2)c2ccccc21 (stereo not given)	none (no result: D3 antag, Integrin act MD)
O=C(CCNS(=O)(=O)c1cccs1)N1CCc2ccccc2C1	none
O=C(NC(=S)Nc1ccc2cn[nH]c2c1)c1ccccc1	none
Cc1noc(C)c1C(=O)OCC(=O)Nc1cccc(F)c1	D3 antag -62
COc1ccccc1-c1cc(C(F)(F)F)nc(S(=O)(=O)CCCC(=O)Nc2cccnc2Cl)n1	D3 antag -52
c1ccc2c(c1)CCN(c1ncnc3c1[nH]c1ccccc13)C2	D3 antag -53
O=C(C1CC1)N1CCN=C1SCc1ccccc1Cl	D3 antag -60
O=C(OCC(O)C(O)C(O)C(SCc1ccccc1)SCc1ccccc1)c1ccccc1 (stereo not given)	D3 antag -67.5
C[C@@H]1[C@H](c2ccccc2)Oc2ccc(Cl)cc2S(=O)(=O)N1CC1CCCN1C(=O)OC(C)(C)C (stereo not given in full)	none
CCc1ccccc1NS(=O)(=O)c1ccc2[nH]cc(C(=O)NCc3ccco3)c(=O)c2c1	Integrin act MD inconclusive
CCc1ccc(Sc2cc(C(=O)O)c3ccccc3n2)cc1	none (no result: D3 antag, Integrin act MD)
Cc1cc(C(=O)Nc2ccccn2)no1	DRD3 agonist 33
CCOc1ccc2ccccc2c1C(=O)N[C@@H]1C(=O)N2[C@@H]1SC(C)(C)[C@@H]2C(=O)O	DRD3 agonist 48.9! (no result: Integrin act MD)
O=C1C=C(c2ccccc2)C(=O)N1Nc1ccccc1	D3 antag inconclusive
Cn1c(CNC(=O)CCNC(=O)c2ccccc2F)cc(=O)n(C)c1=O	none
CCC(C)N(C(=O)COc1ccc(Br)cc1C=O)C1CCS(=O)(=O)C1 (stereo not given)	none
COc1ccc(NC(=S)N(CCCN2CCOCC2)C(C)c2cc3cccc(OC)c3o2)cc1 (stereo not given)	none
CCN1C(=O)c2ccccc2S(=O)c2ccc(C(=O)NCc3ccc(C)cc3)cc21 (stereo not given)	none (no result: D3 antag, Integrin act MD)
CN(C(=O)CN1C(=O)/C(=C/c2ccc(F)cc2)SC1=S)C1CCS(=O)(=O)C1 (stereo not given)	none
COc1cccc(C(=O)Oc2cc3c4c(c2)C(C)=CC(C)(C)N4C(=O)C3=O)c1	D3 antag inconclusive
COc1cccc(C(NC(C)=O)c2nc(-c3cccc4cccnc34)cs2)c1 (stereo not given)	DRD3 agonist 56.7 (no result: Integrin act MD)
CC(C)Oc1ccc(C(=O)NCCNC(=O)c2ccco2)cc1	none
CN(CC(=O)Nc1ccccc1Cl)C(=O)CSc1nc2ccccc2s1	none
CN(C)c1ccc(C(=O)N/N=C/c2cc(Br)cc(Br)c2O)cc1	none
COc1cccc(C(=O)NCCS(=O)(=O)N2CCN(c3ccccc3)CC2)c1OC	none
COC(=O)c1ccccc1N(C)S(=O)(=O)c1cc2c3c(c1)CC(=O)N3CCC2	none (no result: D3 antag, Integrin act MD)
C=CCOc1c(CNc2ccc3[nH]c(=O)[nH]c3c2)cccc1OC	none
C/C=C/C(=O)N[C@@H]1c2ccccc2CC[C@@H]1OCc1ccccc1	D3 antag inconclusive
CCC(c1nc2ccccc2[nH]1)N(CCCn1ccnc1)C(=O)c1ccc(C(F)(F)F)cc1 (stereo not given)	none (no result: Integrin act MD)
O=C(c1cc(-c2ccc(Cl)cc2)n[nH]1)N1CCN(S(=O)(=O)c2ccc(Br)s2)CC1	none (no result: D3 antag, Integrin act MD)
O=C(/C=C\c1ccccc1)Oc1cccc2cccnc12	D3 antag -59
c1ccc(CCNc2nc(-c3ccccn3)nc3ccccc23)cc1	D3 antag -70.4
Cc1c(NS(=O)(=O)c2cccs2)cccc1-c1nc2cccnc2s1	none
CCOC(=O)c1sc(NC(=O)CN(CC(C)C)CC(C)C)c(C(=O)OCC)c1C	none
COC(=O)c1cn(NC(=O)Cc2ccccc2OC)c(=O)c2ccccc12	Integrin act MD inconclusive
CCCCN(CC)CCCNC(=S)Nc1ccc2nc(N3CCN(CC)CC3)cc(C)c2c1	D3 antag -54
CC(C)CN(CCNC(=O)c1cc(=O)[nH]c2ccc(S(=O)(=O)N3CCCCCC3)cc12)CC(C)C	none (no result: D3 antag, Integrin act MD)
Cc1cc(O)c(Sc2ncn[nH]2)cc1NS(=O)(=O)c1ccc(Cl)cc1	none
COC1(OC)C(/C=C/c2ccc(C)cc2)C(C#N)(C#N)C1(OC)OC (stereo not given)	none
O=C(NCC(c1cccs1)N1CCOCC1)c1cc(-c2ccc(F)cc2)nc2ccccc12 (stereo not given)	D3 antag -69.1
Cc1c(CN2CCN(c3cccc(C(F)(F)F)c3)CC2)c(=O)n(-c2ccccc2)n1C	D3 antag -76
Cc1ccc(S(=O)(=O)c2cn(Cc3ccccc3F)c3cc4c(cc3c2=O)OCO4)cc1	none (no result: D3 antag, Integrin act MD)
Cn1cc(C(=O)NC2C3CC4CC(C3)CC2C4)cn1 (stereo not given)	none
COc1ccc(CN2CCN(C(c3ccc(F)cc3)c3ccc(F)cc3)CC2)c(OC)c1OC	none (no result: Integrin act MD)
O=C1c2ccccc2C(=O)N1CCCCSc1nc2ccccc2o1	none
COc1cccc(C2/C(=C(\O)c3ccc4c(c3)OCCO4)C(=O)C(=O)N2c2nnc(C)s2)c1 (stereo not given)	none
CC(=O)C1=C(O)C(=O)N(c2ccc(C(=O)O)cc2)C1c1ccc([N+](=O)[O-])cc1 (stereo not given)	none
CCc1nnc(N/N=C/c2ccccc2F)n1N	none
O=C(CN1CCOCC1)Nc1cccc(Br)c1	none
Cn1c(=O)[nH]c(=O)c2c1nc(Br)n2CCSc1nc2ccccc2o1	D3 antag -69.5
COCCN(C(=O)Cc1cccs1)C(C(=O)NCc1ccc(OC)cc1)c1ccc(C)cc1 (stereo not given)	none
N#Cc1ccc(COC(=O)C2CCC(=O)N2)cc1 (stereo not given)	D3 antag -51.9, Integrin act MD inconclusive
COc1cccc(N2CCN(c3ncnc4onc(-c5ccc(F)cc5)c34)CC2)c1	none (no result: D3 antag, Integrin act MD)
Oc1ccccc1-c1nc(/C=C/c2ccccc2Cl)no1	DRD3 agonist 87.8 (no result: D3 antag, Integrin act MD)
COc1ccc(CCNC(=O)C2CCC(=O)N2Cc2ccccc2Cl)cc1OC (stereo not given)	none
CCOC(=O)/C=C1\SCC(=O)N1Cc1nnc(-c2ccccc2Br)o1	none
C/C=C(\C)C(=O)NCCN1C2=NC[C@H](Cc3ccccc3)N2C[C@H]1Cc1ccc(O)cc1	none
C#Cc1ccccc1OCCCN1CCC(C(O)(c2ccccc2)c2ccccc2)CC1	D3 antag inconclusive (no result: Integrin act MD)
COc1ccccc1NC(=O)c1cccc(S(=O)(=O)N2CCOCC2)c1	D3 antag -51.6
O=[N+]([O-])c1ccc(CN2CC(N3CCN(CCO)CC3)CS2(=O)=O)cc1 (stereo not given)	none
CCCCN(CC)CCCNC(=S)Nc1ccc2nc(N3CCN(C)CC3)cc(C)c2c1	D3 antag inconclusive
COc1cccc(OC)c1OCCCN1CCC(Cc2ccccc2)CC1	D3 antag -95
Cc1ccc(NC(=O)C2CCN(S(=O)(=O)c3cccc(C(F)(F)F)c3)CC2)nc1	none
CCC(c1nnnn1C1CCCC1)N1CCN(C/C=C/c2ccccc2)CC1 (stereo not given)	D3 antag -60.8 (no result: Integrin act MD)
